Assay outcomes as filed in PubChem.
TDP1 cell noCPT – qHTS for Inhibitors of human tyrosyl-DNA phosphodiesterase 1 (TDP1): qHTS in cells in absence of CPT | DT40 Tdp1-/- hTDP1 cells, no CPT, ATP luminescence, 48 h | Potency, µM (doses to about 46.2 µM), inactives show top-dose activity change, negative = growth inhibition, usual class: inhibitors | hit rate 15% among 420,000 | AID 686978, 2013; note: potency is the fitted concentration of half-maximal effect; nearly all actives have a fitted effect of over 55% in size
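Cells were dispensed at 400 per well, compounds added by pin tool, plates incubated ≥48 hr at 37 °C, then CellTiter-Glo added for 30 min at room temperature before luminescence reading. Line: DT40 Tdp1-/- complemented with hTDP1; camptothecin omitted.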
VP16 counter – VP16 counterscreen qHTS for inhibitors of ROR gamma transcriptional activity; Potency, µM (series often up to 53.6 µM), for inactives: top-dose activity, negative = inhibition, actives largely listed as inhibitors; Drosophila S2 Gal4-VP16 UAS-luciferase, luminescence, 20 h; hit rate 3.5% among 310,000;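 note: Gal4-VP16 expression switched on by copper sulfate through the metallothionein promoter; potency is the fitted concentration of half-maximal effect; nearly all actives have a fitted effect of over 50% in size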
ELG1 DNA repair – qHTS screen for small molecules that inhibit ELG1-dependent DNA repair in human embryonic kidney (HEK293T) cells expressing luciferase-tagged ELG1; HEK293T ELG1-luciferase reporter, luminescence, 16 h; DNA damage induced by 5-fluorouridine; Potency, µM (series often up to 46.1 µM), inactives show top-dose activity change, negative = inhibition, most hits filed as inhibitors; hit rate 2.3% among 330,000; AID 504467, 2011; note: potency is the fitted concentration of half-maximal effect; nearly all actives have a fitted effect of over 55% in size
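HEK293T cells expressing luciferase-tagged ELG1 (2,000/well) received 5-Fluorouridine plus compound or DMSO for 16 hr at 37 °C. Luciferase was read by ONE-Glo luminescence after 30 min at room temperature.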
RORgamma inh – qHTS for inhibitors of ROR gamma transcriptional activity; Nuclear receptor ROR-gamma (Mus musculus), P51450; Drosophila S2 Gal4-RORgamma UAS-luciferase reporter, 20 h; AID 2551, 2010; Potency, µM (titrated, usually from 53.6 µM), for the others: at the highest dose activity change, negative = inhibition, usual class: inhibitors; hit rate 5.4% among 310,000; note: potency is the fitted concentration of half-maximal effect; nearly all actives have a fitted effect of over 60% in size
Target sequence (P51450 whole entry, looked up, the tested form may be a part): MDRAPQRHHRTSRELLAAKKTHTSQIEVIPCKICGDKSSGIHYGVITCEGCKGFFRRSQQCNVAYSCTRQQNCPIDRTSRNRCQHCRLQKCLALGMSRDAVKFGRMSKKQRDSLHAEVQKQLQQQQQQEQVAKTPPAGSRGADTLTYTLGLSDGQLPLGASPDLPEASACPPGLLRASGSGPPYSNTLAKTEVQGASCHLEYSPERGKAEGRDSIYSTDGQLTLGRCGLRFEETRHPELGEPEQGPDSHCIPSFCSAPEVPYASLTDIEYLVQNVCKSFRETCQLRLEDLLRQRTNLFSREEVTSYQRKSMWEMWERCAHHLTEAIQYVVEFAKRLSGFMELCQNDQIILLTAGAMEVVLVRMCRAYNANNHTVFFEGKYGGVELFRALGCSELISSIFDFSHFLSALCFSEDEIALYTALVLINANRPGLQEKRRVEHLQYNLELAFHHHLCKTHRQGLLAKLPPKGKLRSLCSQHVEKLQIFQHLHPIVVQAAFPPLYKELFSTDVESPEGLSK
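Drosophila Schneider cells stably carrying a metallothionein-driven Gal4 DBD–ROR gamma fusion and a UAS-Photinus luciferase reporter were exposed to compound for 1 hr, then induced with copper sulfate (700 uM final) for 20 hr at ambient temperature before luminescence reading.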
DT40 TDP1 CPT – qHTS for Inhibitors of human tyrosyl-DNA phosphodiesterase 1 (TDP1): qHTS in cells in presence of CPT. chicken DT40 Tdp1-/-;hTDP1 cells + 20 nM CPT, ATP luminescence, 48 h. Potency, µM (top dose mostly 46.2 µM), inactives show at the highest dose activity change, negative = growth inhibition, hits mostly inhibitors. hit rate 12% among 420,000. AID 686979, 2013; note: potency is the fitted concentration of half-maximal effect; nearly all actives have a fitted effect of over 55% in size
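Chicken DT40 Tdp1-/- cells complemented with human TDP1, 400 cells/well, exposed to compounds plus 20 nM camptothecin for at least 48 h at 37 C; viability read as ATP content by CellTiter-Glo luminescence.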
IL-1B inflam inh – qHTS for Inhibitors of Inflammasome Signaling: IL-1-beta AlphaLISA Primary Screen. hit rate 4.7% among 360,000. THP-1 LPS/ATP IL-1B secretion, AlphaLISA, 16 h; stronger effect = lower value. activity change, % at 57.5 µM; in the data active = activity change below about -50%; inconclusive = mostly about -30% to -49%
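THP-1 cells pretreated 1 hr with compounds (up to 57.5 uM final), then stimulated with LPS (250 ng/mL final) plus ATP (1.25 mM final); secreted IL-1B measured by AlphaLISA after 16 hr, decreased signal indicating inhibition.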
* marks the source's active call; other numbers are inactive results; ? = inconclusive; . = no result shown. Sampled rows, rich in hits. Any-hit rate of the full collection: about 21%. Unless noted, calls come from the whole dose curve; as a rule, active = well fitted curve in the direction sought with a large enough effect; inconclusive = small, poorly fitted or top-dose-only effect, or another doubt; inactive = no such curve, though single readings can be large; an effect the other way counts as inactive or inconclusive. % is set by controls: 0 for no effect and ±100 for the full control effect.

SMILES | TDP1 cell noCPT | VP16 counter | ELG1 DNA repair | RORgamma inh | DT40 TDP1 CPT | IL-1B inflam inh
Cc1cc(C)c(C)c(S(=O)(=O)N2CCN(C(=O)c3ccncc3)CC2)c1C | 7.3% | . | 13.8% | . | ? | 1.2
NC(=O)Cn1c(=O)n(Cc2ccco2)c(=O)c2c3c(sc21)CCCCC3 | -21.7% | 8.4% | 7.1% | 22.0% | -15.4% | 24.8
CCOC(=O)c1cnc2ccc(OCC)cc2c1NCc1cccnc1 | ? | -9.2% | ? | 9.8% | ? | ?
C=CCC(CC=C)(CNC(=O)C(=O)Nc1cc(C)ccc1OC)c1ccc(OC)c(OC)c1 | 16.4µM* | . | . | . | 8.2µM* | .
O=C(Nc1ccc2c(c1)OCCO2)c1cc2ccccc2o1 | ? | ? | ? | -36.9% | -29.1% | -67.7*
FC(F)(F)c1ccccc1-c1nc(NC2CCNCC2)c2ccccc2n1 | ? | -1.4% | . | -11.8% | 14.6µM* | .
N#Cc1ccccc1S(=O)(=O)N1CCN(CC(=O)Nc2ccccc2C(=O)NC2CC2)CC1 | -20.9% | . | ? | . | -22.9% | 21.3
Cc1nnc(N2CCC(C(=O)NCCC(C)C)CC2)c2nn(-c3ccc(Cl)cc3)c(C)c12 | 20.6µM* | . | . | . | ? | .
CC1CN(C(=O)Nc2ccccc2)c2ccccc2-[n+]2ccsc21 (stereo not drawn) | 11.6µM* | -5.2% | ? | -4.7% | 3.66µM* | -18.2
Cc1ccccc1/C(N)=N/OC(=O)N1c2ccccc2Sc2ccccc21 | 12.6µM* | ? | 4.3% | ? | 11.2µM* | -6.9
CCc1ccc(-c2nn(CC(=O)NC3CCCC3)c3c2cnc2ccc(F)cc23)cc1 | -14.5% | . | . | . | -22.1% | .
O=C(Nc1cc(Cl)cc(Cl)c1)C1CCCC1 | ? | 0.7% | 7.0% | ? | ? | 18.4
Cc1ccc(NC(=O)c2oc3ccc(S(=O)(=O)N4CCOCC4)cc3c2C)cc1C | -18.0% | -21.1% | ? | -35.2% | ? | 20.2
CC(C)CC(=NNC(=O)c1ccncc1)c1cc(Cl)ccc1O | 2.59µM* | . | . | . | 3.66µM* | 63.5
COc1cc2c(cc1NC(=S)NC(=O)c1c(OC)cccc1OC)oc1ccccc12 | ? | ? | 11.2% | 3.55µM* | ? | 14.6
O=C(NCCCCCCNC(=O)c1ccccc1O)c1ccccc1O | 20.6µM* | ? | 10.3µM* | 3.1% | ? | -25.4
C/C(=N/NC(=O)c1cccs1)c1cccs1 | -7.8% | -1.5% | ? | ? | -11.1% | -13.9
CCCCCCn1c(O)c(/C=C2\C=NN=C2c2ccccc2)sc1=S | 23.1µM* | -11.0% | -0.3% | 36.7% | ? | -87.5*
CSCCC(NC(=O)COc1ccccc1)C(=O)N1CCN(C(C)=O)CC1 (stereo not drawn) | 11.0% | -2.7% | 13.8% | -20.8% | -3.3% | 10.1
CN1CCN(C(=O)c2cc3c(c(-c4cccc(C#CC(C)(C)O)c4)n2)[C@H](CCO)N(S(=O)C(C)(C)C)C3)CC1 (stereo partly drawn) | 5.7% | . | . | . | 2.2% | -10.9
O=C(COc1ccc(Cl)cc1)Nc1sc2c(c1C(=O)Nc1cccc(Cl)c1)CCCC2 | 7.31µM* | . | . | . | 18.4µM* | .
COc1cc(-c2nn3c(-c4cc(-c5ccccc5)n[nH]4)nnc3s2)cc(OC)c1OC | 8.91µM* | . | . | . | 15.8µM* | .
CC(CN(C)Cc1ccccc1)OC(=O)c1ccc(F)cc1 (stereo not drawn) | 10.3µM* | -1.5% | 8.0% | 31.9% | 14.6µM* | -8.4
CCN(C(=O)COC(=O)CCC(=O)c1ccc(C)cc1)c1c(N)n(Cc2ccccc2)c(=O)[nH]c1=O | -29.5% | . | . | . | ? | -4.1
COc1ccc(CNc2cc(-c3ccccc3OC)ncn2)c(OC)c1 | ? | 5.9% | . | -7.6% | ? | .
SMILES | TDP1 cell noCPT | VP16 counter | ELG1 DNA repair | RORgamma inh | DT40 TDP1 CPT | IL-1B inflam inh
CCOc1ccc(CNC(=O)Cn2c(=O)c3cccn3c3ccc(F)cc32)cc1 | -12.1% | . | . | . | -2.5% | .
Cc1ccccc1S(=O)(=O)N1C(c2ccc(Cl)c(Cl)c2)CC=C(C(=O)O)C1c1cccc(Br)c1 (stereo not drawn) | ? | . | . | . | ? | 50.2
CC1CCN(CCNC(=O)C2CCCN(c3ncnc4c3nc3n4CCCCC3)C2)CC1 (stereo not drawn) | 2.0% | -2.4% | 10.3% | -19.1% | -4.0% | 1.2
COc1cccc(Cn2c(=O)c(-c3ccc(F)c(F)c3)nc3cncnc32)c1 | ? | -3.0% | . | 0.9% | -24.0% | .
Cc1ccc(NC(=O)C2=C(O)c3sccc3N(C)S2(=O)=O)cc1 | 20.6µM* | -7.7% | ? | 29.4% | ? | -17.3
Cc1cc(C)c(CN2CCN(C(=O)Cn3ccc(N)nc3=O)CC2)c(C)c1 | -16.4% | . | 12.3% | . | -13.1% | 35.9
CCC1=NN(C(=O)C(=O)NCCc2ccccc2)C(O)(C(F)(F)F)C1 (stereo not drawn) | -12.5% | 1.78µM* | 1.7% | 0.631µM* | 7.6% | 14.1
CCOC(=O)C1CCC(CN(Cc2ccc(OC)cc2)S(=O)(=O)c2ccc(F)c(C(=O)Nc3ccc(C)c(C)c3)c2)CC1 (stereo not drawn) | -3.8% | . | . | . | ? | .
CCCCN(Cc1nc2ccccc2c(=O)[nH]1)C(=O)COc1ccc(F)cc1Cl | 14.6µM* | . | -11.5% | . | 18.4µM* | 17.3
Brc1cccc(-c2cnn3c(-c4ccccc4)cc(-c4ccccc4)nc23)c1 | -8.9% | . | . | . | -16.9% | .
COc1cc(C(=O)N(Cc2ccccc2)c2cccc(C)c2)ccc1OC(F)F | ? | 26.0% | -12.6% | 36.0% | ? | -8.3
O=C(Nc1cccc(Cl)c1)c1c(NC(=O)C(F)(F)F)sc2c1CCCC2 | 3.26µM* | . | . | . | 6.51µM* | .
COc1cc(C)ccc1OCCSc1nc2ccc(NC(C)=O)cc2s1 | 20.6µM* | . | . | . | ? | .
COC(=O)c1cccc(Nc2c(-c3ccc(OC)cc3)nc3nc[nH]n23)c1 | ? | . | . | . | 20.6µM* | .
